From PubChem
Many of the other results were omitted from the sample, so hits are more common in it than they were.
APE1 inh-1: blocks human APE1 abasic DNA cleavage | Potency, µM (doses to about 65.8 µM), for the others: at the top dose activity change, negative = inhibition, actives largely listed as inhibitors | actives 0.35% (n = 350,000) | AID 2517 | recombinant APE1, TAMRA/BHQ-2 abasic DNA cleavage fluorescence | P27695;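 note: plate controls were vehicle for no effect and reference inhibitor for full effect; nearly all actives have a fitted effect of over 55% in size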
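0.75 nM APE1 + cpd, 15 min RT; start w/ 50 nM TAMRA/BHQ-2 THF-abasic dsDNA; kinetic fluor 525/598 nm ×3 reads @60 s; Δ(read3−read1); normalized to DMSO and NSC13755 control wells.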
RECQ1 inh: inhibitors of human RECQ1 DNA helicase; Potency, µM (doses to about 57.3 µM), inactives show top-dose activity, negative = inhibition, usual class: inhibitors; actives 0.54% (n = 240,000); P46063; RECQ1 DNA unwinding, red fluorescence kinetic read;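 note: plate controls were vehicle for no effect and no enzyme for full effect; nearly all actives have a fitted effect of over 30% in size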
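50 nM RECQ1T1 preincubated 15 min with compound in Tris pH 8.0 buffer with MgCl2, DTT, Tween-20 and 2.5 ug/ml poly(dI-dC); started with 200 nM TAMRA/BHQ-2 forked duplex and 2 mM ATP. Unwinding read as fluorescence (525/598 nm), two reads 2 h apart.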
L3MBTL1 inh-1: inhibitors of human L3MBTL1 | AlphaScreen L3MBTL1–H3K9me1 peptide binding | Potency, µM (series often up to 57.1 µM), without a hit: top-dose activity, negative = inhibition, most hits filed as inhibitors | actives 0.66% (n = 230,000) | AID 485360; note: % is set by controls: 0 for no effect and ±100 for the full control effect; nearly all actives have a fitted effect of over 60% in size
Target sequence (Q9Y468 whole entry, looked up): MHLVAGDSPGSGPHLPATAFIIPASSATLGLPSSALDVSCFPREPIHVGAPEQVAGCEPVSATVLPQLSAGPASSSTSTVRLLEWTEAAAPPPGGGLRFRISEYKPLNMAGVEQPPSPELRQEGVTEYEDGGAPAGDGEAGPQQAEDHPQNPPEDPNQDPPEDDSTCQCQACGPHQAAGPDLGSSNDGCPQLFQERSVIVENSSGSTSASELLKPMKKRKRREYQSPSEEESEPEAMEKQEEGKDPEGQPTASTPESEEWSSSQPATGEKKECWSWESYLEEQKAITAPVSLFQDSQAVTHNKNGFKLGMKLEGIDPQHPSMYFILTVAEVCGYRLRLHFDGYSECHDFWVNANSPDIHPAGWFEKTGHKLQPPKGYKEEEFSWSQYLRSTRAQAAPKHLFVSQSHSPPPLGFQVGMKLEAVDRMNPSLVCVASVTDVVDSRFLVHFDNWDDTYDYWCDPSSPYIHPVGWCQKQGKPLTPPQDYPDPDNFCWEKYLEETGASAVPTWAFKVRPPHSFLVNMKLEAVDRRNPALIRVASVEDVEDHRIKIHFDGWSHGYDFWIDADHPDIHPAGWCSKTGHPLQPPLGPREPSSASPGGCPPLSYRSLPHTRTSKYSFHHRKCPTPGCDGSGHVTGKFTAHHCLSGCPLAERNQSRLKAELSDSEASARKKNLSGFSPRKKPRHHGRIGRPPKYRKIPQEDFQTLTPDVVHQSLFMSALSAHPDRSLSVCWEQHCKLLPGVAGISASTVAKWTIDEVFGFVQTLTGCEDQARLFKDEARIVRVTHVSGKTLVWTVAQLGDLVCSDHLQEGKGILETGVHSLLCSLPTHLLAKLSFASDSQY
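First, the protein-peptide complex forms for 30 min at room temperature (L3MBTL1 50 nM, biotinylated H3K9me1 peptide 75 nM). Next, compounds are pin-transferred and incubated 30 min. Finally, AlphaScreen beads are added and read after 30 min.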
JMJD2E inh: JMJD2E (human) inhibition | B2RXH2 | JMJD2E catalytic domain, FDH-coupled NADH fluorescence (FDH is formaldehyde dehydrogenase) | Potency, µM (top dose mostly 57.1 µM), inactives show at the highest dose activity change, negative = inhibition, usual class: inhibitors | actives 1.6% (n = 230,000); active = well fitted inhibition curve with a large enough effect, not every such curve was filed as active; inconclusive = small, poorly fitted or top-dose-only effect, or another doubt; inactive = no such curve, though single readings can be large or run the other way;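 note: 0% = wells with enzyme and -100% = buffer wells without enzyme; nearly all actives have a fitted effect of over 50% in size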
GCN5L2 inh: blocks human GCN5L2 histone acetyltransferase; Q92830; GCN5L2 HAT assay, ThioGlo1 CoA-SH fluorescence; Potency, µM (top dose mostly 58.9 µM), without a hit: top-dose activity change, negative = inhibition, hits mostly inhibitors; actives 0.21% (n = 390,000); AID 504327; note: % is set by controls: 0 for no effect and ±100 for the full control effect
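GCN5L2 (20 nM) in 50mM HEPES pH 7.5, 0.1mM EDTA, 0.01% Tween-20 preincubated 15 min with compounds at room temperature. Reaction started with H3(1-25) 75uM, acetyl-CoA 70uM, ThioGlo1 50uM; CoA-thiol fluorescence (Ex340/Em540) read at 0 and 20 min.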
BLM inh-1: blocks DNA unwinding by human BLM helicase; P54132; recombinant BLM DNA unwinding, fluorescence dequenching; Potency, µM (doses to about 56.1 µM), for inactives: top-dose activity change, negative = inhibition, actives largely listed as inhibitors; actives 0.2% (n = 350,000); AID 2528;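 note: plate controls were vehicle for no effect and no enzyme for full effect; nearly all actives have a fitted effect of over 35% in size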
APE1 dye cs: displaces fluorescent dye from DNA, flagging APE1 artifacts | Potency, µM (top dose mostly 28.5 µM), without a hit: at the top dose activity change, negative = inhibition, actives largely listed as inhibitors | DNA fluorescent dye displacement counterscreen, fluorescence | actives 7% (n = 480) | AID 2564 | shares compounds with APE1 inh-1;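 note: loss of thiazole orange fluorescence as the dye is displaced from duplex DNA; 0% = ThO with dsDNA and no compound and -100% = ThO without dsDNA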
EndoIV counter: Endo IV (E. coli) inhibition counter-screen. AID 2565. Potency, µM (titrated, usually from 27.1 µM), for inactives: top-dose activity change, negative = inhibition, usual class: inhibitors. actives 4% (n = 560). E. coli Endo IV, fluorogenic AP-site DNA cleavage. shares compounds with APE1 inh-1;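 note: plate controls were uninhibited enzyme wells for no effect and no enzyme buffer wells for full effect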
APE1 inh-2: APE1 (human) endonuclease inhibition, confirmation; actives 44% (n = 750); purified APE1, fluorogenic abasic-site DNA cleavage; Potency, µM (titrated, usually from 57.1 µM), for the others: at the highest dose activity change, negative = inhibition, usual class: inhibitors; shares compounds with APE1 inh-1; note: % is set by controls: 0 for no effect and ±100 for the full control effect; nearly all actives have a fitted effect of over 30% in size
APE1 FP inh: displaces DNA from human APE1 in FP assay | shares compounds with APE1 inh-1 | APE1 binding to TAMRA-labelled double-stranded DNA, fluorescence polarization displacement | Potency, µM (doses to about 28.5 µM), for inactives: top-dose activity, negative = inhibition, most hits filed as inhibitors | actives 7% (n = 480) | AID 2573; note: % is set by controls: 0 for no effect and ±100 for the full control effect
BLM inh-2: BLM (human) helicase inhibition, confirmation; shares compounds with BLM inh-1; BLM DNA unwinding, fluorescence quenching, biochemical; Potency, µM, for inactives: max response, negative = inhibition, most hits filed as inhibitors; actives 40% (n = 220); AID 2585;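 note: strand separation dequenches TAMRA so unwinding raises red fluorescence; series mostly up to about 69 µM; % is set by controls: 0 for no effect and ±100 for the full control effect; nearly all actives have a fitted effect of over 45% in size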
RECQ1 conf: confirmation of human RECQ1 helicase inhibitors; shares compounds with RECQ1 inh; RECQ1 helicase DNA unwinding, fluorescence; Potency, µM (highest dose often 229 µM), without a hit: at the highest dose activity change, negative = inhibition, hits mostly inhibitors; actives 28% (n = 610); note: % is set by controls: 0 for no effect and ±100 for the full control effect; nearly all actives have a fitted effect of over 45% in size
ADP FP counter: displaces ADP in a fluorescence polarization counter-screen for RECQ1 hits | Potency, µM (doses to about 228 µM), inactives show at the top dose activity change, negative = inhibition, hits mostly inhibitors | shares compounds with RECQ1 inh | actives 27% (n = 530) | AID 2711 | ADP fluorescence polarization displacement counterscreen; note: % is set by controls: 0 for no effect and ±100 for the full control effect; nearly all actives have a fitted effect of over 45% in size
L3MBTL1 inh-2: blocks human L3MBTL1 methyl-lysine binding | shares compounds with L3MBTL1 inh-1 | L3MBTL1 methyl-lysine binding inhibition, biochemical qHTS | Potency, µM, hits mostly inhibitors | actives 91% (n = 500); note: nearly all actives have a fitted effect of over 70% in size
AlphaScreen ctr2: AlphaScreen signal inhibition, L3MBTL1 hit counter-screen. shares compounds with L3MBTL1 inh-1. AlphaScreen counterscreen, signal inhibition. Potency, µM (doses to about 57.1 µM), without a hit: at the highest dose activity change, negative = inhibition, usual class: inhibitors. 500 tested, under 10 active; note: 0% is about no effect
Numbers without * were called inactive; ! = not confirmed by another sample; [ ] = dose if it differs, or a comment. Unless noted, calls come from the whole dose curve; as a rule, active = well fitted curve in the direction sought with a large enough effect; inconclusive = small, poorly fitted or top-dose-only effect, or another doubt; inactive = no such curve, though single readings can be large; an effect the other way counts as inactive or inconclusive. Potency is the fitted concentration of half-maximal effect.

CC[C@@]1(O)C(=O)OCc2c1cc1n(c2=O)Cc2cc3ccccc3nc2-1 was read as APE1 inh-1 9%, RECQ1 inh -3%, JMJD2E inh inconclusive, GCN5L2 inh inconclusive, BLM inh-1 5%, EndoIV counter -5%[57.1 µM] and APE1 inh-2 -23%.
`CC(c1nccs1)N(C)C(=O)c1cn(Cc2cccc3ccccc23)nn1` (centres undefined) gave APE1 inh-1 51%, GCN5L2 inh 3% and BLM inh-1 5%.
For CCOC(=O)c1c(NC(=O)c2c(N)n(CCCOC)c3nc4ccccc4nc23)sc2c1CCCC2 the results were APE1 inh-1 2%, RECQ1 inh -6%, L3MBTL1 inh-1 -6%, JMJD2E inh 10%, GCN5L2 inh 0%, BLM inh-1 4µM* and BLM inh-2 -11%.
For c1ccc([Se]c2c(-c3ccccc3)[se]c3ccccc23)cc1 the results were APE1 inh-1 1%, RECQ1 inh -14%[81.1 µM], GCN5L2 inh -12% and BLM inh-1 -7%[75.6 µM].
Cc1cccc(OCCn2cccc2/C=C2/C(=O)NC(=O)N(Cc3ccco3)C2=O)c1 was read as APE1 inh-1 7.9µM*, RECQ1 inh 8.9µM*, L3MBTL1 inh-1 20µM*, JMJD2E inh -22%, GCN5L2 inh inconclusive, BLM inh-1 25µM*, APE1 dye cs 0%, EndoIV counter 5%, APE1 inh-2 13µM*, APE1 FP inh inconclusive, RECQ1 conf inconclusive, ADP FP counter -3%[91.9 µM], L3MBTL1 inh-2 inconclusive and AlphaScreen ctr2 inconclusive.
Screening Clc1cnc(Oc2ccc(Oc3ncc(Cl)cc3Cl)cc2)c(Cl)c1 returned APE1 inh-1 -8%, RECQ1 inh -7%, JMJD2E inh 9%, GCN5L2 inh -12%, BLM inh-1 -2%, EndoIV counter -1%[57.1 µM] and APE1 inh-2 -11%.
For COc1ccc(CN2C(=O)NC(=O)/C(=C\c3ccco3)C2=O)cc1 the results were APE1 inh-1 22µM*, RECQ1 inh inconclusive, L3MBTL1 inh-1 7.9µM*, JMJD2E inh -25%, GCN5L2 inh inconclusive, BLM inh-1 inconclusive, APE1 dye cs inconclusive, EndoIV counter 2%, APE1 inh-2 14µM*, APE1 FP inh -8%, L3MBTL1 inh-2 2.7* and AlphaScreen ctr2 -23%.
For Cc1ccc(-c2nc3ccccc3c(=O)n2-c2cc(C)ccn2)cc1 the results were APE1 inh-1 2%, RECQ1 inh -4%, L3MBTL1 inh-1 -3%, JMJD2E inh inconclusive, GCN5L2 inh -5% and BLM inh-1 -5%.
For CC1=NCCc2c1[nH]c1cc(O)ccc21 the results were APE1 inh-1 inconclusive, RECQ1 inh inconclusive, L3MBTL1 inh-1 -6%, JMJD2E inh inconclusive, GCN5L2 inh inconclusive, BLM inh-1 40µM*! and BLM inh-2 -2%.
Screening Cc1cc(/C=C2\C(=O)NC(=O)N(c3cccc(F)c3)C2=O)c(C)n1-c1cc(C(=O)O)cc(C(=O)O)c1 returned APE1 inh-1 inconclusive, RECQ1 inh inactive, L3MBTL1 inh-1 7.9µM*, JMJD2E inh inconclusive, GCN5L2 inh -16%, BLM inh-1 -6%, APE1 dye cs -7%, EndoIV counter -5%, APE1 inh-2 inconclusive, APE1 FP inh -2%, L3MBTL1 inh-2 1.5* and AlphaScreen ctr2 -10%.
`Cc1cccn2c(=O)cc(COc3cccc(NC(=O)COc4ccc(F)cc4)c3)nc12` gave GCN5L2 inh -1%, BLM inh-1 14µM* and BLM inh-2 inconclusive.
For CCOc1ccc(N=Cc2c(O)n(-c3ccc(C)c(C)c3)c(=O)[nH]c2=O)cc1 the results were APE1 inh-1 21%, RECQ1 inh inactive, JMJD2E inh 145%, GCN5L2 inh -1% and BLM inh-1 -2%.
For COc1ccc(CCN)cc1O the results were APE1 inh-1 11%, RECQ1 inh -2% and JMJD2E inh 2%.
Screening CC(C)OCCCNC(=O)c1c(N)n(CC2CCCO2)c2nc3ccccc3nc12 (centres undefined) returned APE1 inh-1 -7%, RECQ1 inh -12%, L3MBTL1 inh-1 -19%, JMJD2E inh inconclusive, GCN5L2 inh inconclusive, BLM inh-1 5µM* and BLM inh-2 -11%.
